Source: PubChem BioAssay (NCI)
The panel holds about 83,000 compounds, 20% with a hit somewhere; the sample as a whole holds those more often.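 For each line, cells grew in 96-well plates with the test compound present at a single concentration for 48 hours.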 Unmarked numbers belong to inactive results. Calls of active or inactive are those of the source. The calls were made as follows: active = growth percent below 10; inactive = the rest.

Each molecule was assayed on ACHN renal (assay: NCI-60 one-dose screen, 48 h (100 = growth as untreated, 0 = no growth, -100 = all killed)). Settings: 10 µM unless noted.

Compound | growth
COC(=O)c1nc(-c2ccccc2)oc1S(=O)(=O)n1nc(-c2ccccc2)cc1N | 19.2%
COc1ccc(C(=O)c2cc(OC)c(C)c(OC)c2)cc1OC(=O)CCl | 41.5%
CC(=O)c1cnc(-c2ccccc2)nc1CBr | 35.3%
O=C1CC23OC4ON=C(Br)C4C2C(O)c2ccccc2N13 (stereo not drawn) | 94.3%
COc1ccc(C(=S)c2cc(OC)c(OC)c(OC)c2)cc1OC(=O)CCl | 41.9%
COc1ccc2oc(=O)cc(-c3c(C#N)c(N)n4nc(N)c(C#N)c4c3C#N)c2c1 | 101%
O=C(Nc1cc(Br)ccn1)c1cc2cc(Nc3nc(-c4ccccc4)nc4ccccc34)ccc2oc1=O | 103%
CC1CCCN(CCCCCOc2ccc3oc4ccc(Cl)cc4c(=O)c3c2)C1 (stereo not drawn) | 89.4%
COc1cc(C2=NNC(c3ccc(N(C)C)cc3)C2)cc(OC)c1OC (stereo not drawn) | 50.6%
Cn1c2ccccc2c2c(OC(=O)c3ccccc3)c3c(nc21)-c1ccccc1C3 | 97.1%
COc1cc(C(C)c2ccc3c(ccn3C)c2)cc(OC)c1OC (stereo not drawn) | 28.5%
CC(=O)OCC1SC(OC(C)=O)C(NC(=O)/C=C/CCl)C(OC(C)=O)C1OC(C)=O (stereo not drawn) | 92.1%
C[C@H]1[C@H](C)CC[C@]2(C(=O)OCCCC[P+](c3ccccc3)(c3ccccc3)c3ccccc3)CC[C@]3(C)C(=CC[C@@H]4[C@@]5(C)CC[C@H](OC(=O)C(Cl)Cl)C(C)(C)[C@@H]5CC[C@]43C)[C@H]12 | -79.6% (active)
O=C1C(=O)c2c(nc3ccc(C(F)(F)F)cn23)-c2ccccc21 | -99.1% (active)
COc1ccc2[nH]c(-c3ccccc3)c(C=C(C#N)C#N)c2c1 | 54.2%
NC(=N\N=C\c1ccccc1O)/C(N)=N/N=C/c1ccccc1O | 74.9%
Cc1ccc(-c2nc(C#N)c(S(=O)(=O)N(C)CCO)o2)cc1 | 60.7%

Compound | growth
CC[C@H](Nc1ncnc2nc[nH]c12)c1nc2cccc(CC(=O)c3ccc(C(=O)NO)cc3)c2c(=O)n1-c1ccccc1 | 102%
NC(=O)c1ccc2nc3c(n2c1)C(=O)C(=O)c1ccccc1-3 | -100% (active)
COc1cccc(C(=O)OCCn2nc3c4c(cccc42)C(=O)c2ccccc2-3)c1O | 56.6%
COc1ccc(C(C)c2cc(OC)c(OC)c(OC)c2)cc1 (stereo not drawn) | 37%
C#C[C@@]1(O)[C@@H](CO)O[C@@H](n2ccc3c(N)ncnc32)[C@@H]1O | 3.47% (active)
COc1cc(NC(=O)COc2cc(C)nc3ccc(OC)cc23)cc(OC)c1 | 82%
CN1CCN(C(=O)[C@@]2(C)CC[C@]3(C)CC[C@]4(C)C(=CC[C@@H]5[C@@]6(C)CC[C@H](OC(=O)c7cccnc7)C(C)(C)[C@@H]6CC[C@]54C)[C@@H]3C2)CC1 | 77.7%
NS(=O)(=O)c1ccc(N2Cc3cc(Cl)ccc3OC3=C2C(=O)N(CC2CCCCC2)C3=O)cc1 | -100% (active)
CCCCc1nc(Cl)c(C2CC(c3ccc(Cl)cc3)=NN2c2cc(Cl)cc(Cl)c2)[nH]1 (stereo not drawn) | 14.2%
C[C@H]1[C@H](C)CC[C@]2(C(=O)OCCOCCOCC[P+](c3ccccc3)(c3ccccc3)c3ccccc3)CC[C@]3(C)C(=CC[C@@H]4[C@@]5(C)CC[C@H](OC(=O)C(Cl)Cl)C(C)(C)[C@@H]5CC[C@]43C)[C@H]12 | -1.41% (active)
C=C(C)[C@@H]1CC[C@]2(C(=O)N3CCN(C)CC3)CC[C@]3(C)[C@H](CC[C@@H]4[C@@]5(C)C/C(=C/c6ccco6)C(=O)C(C)(C)[C@@H]5CC[C@]43C)[C@@H]12 | 74.7%
Clc1ccc2c(NCCCNC3CCCCC3)ccnc2c1 | 116%
CCSc1nc(Cl)c(C#N)c(-c2ccc(F)cc2)n1 | 100%
COc1cc2c(cc1OCCCOc1cc3c(cc1OC)C(=O)N1CC(F)(F)C[C@H]1C=N3)N=C[C@@H]1CC(F)(F)CN1C2=O | 24.7%
CN1CCN(CC#CCOC(=O)CNC(=O)[C@]23CCC(C)(C)C[C@H]2C2=CC[C@@H]4[C@@]5(C)CC[C@H](O)C(C)(C)[C@@H]5CC[C@@]4(C)[C@]2(C)CC3)CC1 | 92.5%
COc1cc(C(=O)N2CCN(c3ccccc3OC)CC2)c(NC(=O)c2cnccn2)cc1OCc1ccccc1 | 92.5%
